# Assay outcomes from PubChem BioAssay.
# The entries come from a sample that favours hits as a whole.
# HIV RNase H inh-1 – HIV-1 RT RNase H inhibitors, primary screen, biochemical, fluorescence; Gag-Pol polyprotein (Human immunodeficiency virus type 1 group M subtype B (isolate …; RT-RNase H RNA/DNA duplex cleavage; inhibition, % at 10 µM; 65,000 compounds, 1.9% hits; AID 565, 2006; in the data active = inhibition above about 50%
# HIV RNase H inh-2 – HIV-1 RT RNase H inhibitors, retest, confirmation, biochemical. inhibition, % at 10 µM. 1,000 compounds, 39% hits. Recombinant RT RNase H, fluorescent RNA/DNA duplex cleavage. shares compounds with HIV RNase H inh-1; in the data active = inhibition above about 48%; inconclusive = no clear call, values can overlap the other calls
# * = called active by the depositor; ? = inconclusive.
SMILES,HIV RNase H inh-1,others
C=CCC1(O)C(=O)N2C(=C1C(=O)N1CCOCC1)c1ccccc1CC2(C)C (centres undefined),-9,
CNc1nc(C)c(C(=O)OCc2ccccc2)s1,-28,
O=C(CSc1nnc(CNc2ccccc2)o1)c1ccc2c(c1)OCCO2,-81,
CCOC(=O)Cc1cnc(NC(=O)NC(C(=O)OCC)(c2ccccc2)C(F)(F)F)s1 (centres undefined),1,
Cc1cccc(-c2nsc(SCC(=O)N3CCCC3)n2)c1,79*,HIV RNase H inh-2=34
COc1cccc(OC)c1C(=O)N1CCN(Cc2ccccc2C)CC1,4,
CC(C)CCN(C(=O)CNC(=O)c1ccco1)C(C(=O)NC1CCCCC1)c1ccco1 (centres undefined),6,
CCCC(C(=O)NC1CCCCC1)N(CC1CCCO1)C(=O)CNS(=O)(=O)c1ccc(F)cc1 (centres undefined),58*,HIV RNase H inh-2=12
Cc1nc(SCC(=O)NCc2ccco2)c2c3c(sc2n1)CCCC3,-43,
CC(C)Sc1nc2sc3c(c2c2nnc(SCC(=O)NCc4ccco4)n12)CCCC3,86*,HIV RNase H inh-2=67*
COC(=O)c1nc2n(n1)C(c1cc(OC)ccc1OC)C(C(=O)OC1CCCCC1)=C(C)N2 (centres undefined),-3,
Cc1cccc(Cn2c(=O)n(Cc3ccco3)c(=O)c3ccccc32)c1,-40,
O=c1oc2c3c4c(cc2cc1-c1nc2ccccc2[nH]1)CCCN4CCC3,-278,
CC(C(=O)O)C1SC(=O)NC1=O (centres undefined),4,
O=C(Nc1cccc2ccccc12)c1ccc(Br)o1,-6,
CCCCC(CC)Cn1c2nc3ccccc3nc2c2c(=N)oc(C)nc21 (centres undefined),68*,HIV RNase H inh-2=65*
O=C(CCn1c(=O)oc2ccccc21)NCc1cccs1,-8,
COc1cc(OC)c(C2C(C#N)=C(N)OC3=C2C(=O)CC(C)(C)C3)cc1OC (centres undefined),-4,
O=C1c2ccccc2C(=O)N1c1ccc(-c2nc3ccccc3o2)cc1,13,
CCOC(=O)c1c2c(c(=S)n(-c3ccccc3)c1N)CCC2,9,
O=C(CN1CCN(S(=O)(=O)c2ccc(Br)cc2)CC1)Nc1ccc2c(c1)OCCO2,-3,
CCN(CC)c1ccc(-c2nn3c(-c4cccnc4)nnc3s2)cc1,-58,
O=C(O)c1cnc2ccccc2n1,82*,HIV RNase H inh-2=17
c1cc(C(c2nnnn2C2CCCC2)N2CCOCC2)ccn1 (centres undefined),-5,
Cc1nc(-c2cccc(S(=O)(=O)N3CC(C)OC(C)C3)c2)cs1 (centres undefined),-11,
SMILES,HIV RNase H inh-1,others
Cc1cc(C)n2c3c(c(C#N)c2n1)CC(C)(C)OC3,-3,
CCN(C(=O)Cc1cccs1)c1nnc(-c2cc(OC)c(OC)c(OC)c2)s1,-20,
O=C(CSc1nnc(Nc2ccccc2F)s1)NCc1ccco1,33,
O=C(O)c1cccnc1SC1CC(=O)N(c2cccc(C(F)(F)F)c2)C1=O (centres undefined),14,
COCCSc1ccccc1C(=O)Nc1cc(C)on1,80*,HIV RNase H inh-2=63*
COC(=O)c1cnn2c(C(F)(F)F)cc(-c3ccc(F)cc3)nc12,-4,
Cc1ccc2[nH]c(=O)c3cc(C(=O)N4CCN(C(=O)c5ccco5)CC4)sc3c2c1,36,
CCN1C(=O)/C(=C2/Sc3ccc(OC)cc3N2C)SC1=Nc1ccc(C(C)=O)cc1,6,
COc1ccc(-c2nn(CC(=O)N(C)C)c(=O)c3ccccc23)cc1,-13,
C=CCOC(=O)C1=C(C)NC(SCC(=O)Nc2ccc(C)c(Cl)c2)=C(C#N)C1c1ccco1 (centres undefined),94*,HIV RNase H inh-2=85*
Cc1ccc(-c2cc(C(=O)NCCCn3ccnc3)c3cc(Br)ccc3n2)o1,78*,HIV RNase H inh-2=22
Cc1ccc(C)c(NC2=NS(=O)(=O)c3ccccc32)c1,-10,
C=CCOc1ccc(/C(O)=C2/C(=O)C(=O)N(CCCn3ccnc3)C2c2cccs2)cc1 (centres undefined),2,
COC(=O)c1sccc1NC(=O)c1ccc(Br)o1,-32,
c1ccc2c(-c3nc(C4CCCCC4)no3)cc(-c3ccncc3)nc2c1,-41,
CCOC(=O)c1c(C)[nH]c(C(=O)CSc2nc3ccccc3o2)c1C,90*,HIV RNase H inh-2=69*
Cc1ccc(-c2nnc(N3CCCCC3)c3ccccc23)cc1S(=O)(=O)N1CCN(C)CC1,-12,
CC1=C(C(=O)Nc2ccc(Cl)cc2)C(c2cccs2)n2nnnc2N1 (centres undefined),73*,HIV RNase H inh-2=5
O=c1[nH]c2ccc(Br)cc2c(-c2ccccc2)c1N1CCOCC1,-3,
COC(=O)N1CC(=O)N(OC)C1c1ccc(Cl)cc1Cl (centres undefined),-24,
O=C(Oc1cccnc1)c1ccco1,-13,
C(=C\c1ccccc1)/CSc1nnc(-c2cccnc2)o1,-30,
COc1ccc(N2CCN(CCCNS(=O)(=O)c3c(C)noc3/C=C/N(C)C)CC2)cc1,-1,
CN1CSC2=C(C#N)C(c3cccc(OCc4ccccc4)c3)CC(=O)N2C1 (centres undefined),73*,HIV RNase H inh-2=60*
CC1=C(C(=O)OC(C)C)C(c2ccccn2)n2ncnc2N1 (centres undefined),-6,
O=C(O)CCc1ccc(-c2cccs2)o1,89*,HIV RNase H inh-2=22
CCOC(=O)N1CC=C2C(C#N)=C(N)C(C#N)(C#N)[C@H](c3ccccc3OCC)[C@H]2C1,29,
CC1CC(C)CN(C(=O)CSc2nnc(-c3ccc(Cl)s3)o2)C1 (centres undefined),15,
CCOC(=O)C1CCCN(C(=O)c2cn(CC)c3ccc(S(=O)(=O)N4CCCC4)cc3c2=O)C1 (centres undefined),4,
